Records with an inconclusive call do not appear. Entries that show only a call come without a potency. Activity calls are given as the source filed them. Calls follow the shape of the dose curve; as a rule, active = well fitted inhibition curve with a large enough effect; inconclusive = small, poorly fitted or top-dose-only effect; inactive = no such curve, though single readings can be large or run the other way.
Potency is read from the fitted curve at half-maximal effect.

A short description of this test: Confirmatory fluorescence-based thiol-reactive (MSTI) qHTS assay for identification of artifact compounds. Conditions: MSTI thiol-reactivity probe, 1 h; series mostly up to 39.2 µM. The text has this: PI: Alexander Tropsha Ph.D. UNC Eshelman School of Pharmacy University of North Carolina, Chapel Hill, North Carolina Hits from high-throughput screening (HTS) of chemical libraries are often false positives due to their interference with the assay detection technology. In response to this problem, we generated the largest publicly available library of chemical liabilities and developed a free webtool to predict HTS artifacts, both of which are described herein. More specifically, we generated, curated, and integrated HTS datasets for thiol reactivity, redox activity, and luciferase (firefly and nano) activity. Using these curated datasets, we developed and validated several Quantitative Structure-Interference Relationship (QSIR) models to predict nuisance behavior. […] These models were employed for virtual profiling of the National Center for Advancing Translational Science's (NCATS) in-house library, and 256 compounds for each assay were selected for the experimental validation of nuisance behavior. The BA for these external predictions ranged from 58 to 78% for compounds within the applicability domains of the models. […] The models developed in this study, along with aggregation models previously developed by our group (SCAM Detective) were implemented in "Liability Predictor," an online tool which may be used as part of chemical library design or for triaging HTS hits. Both the models and the curated datasets are publicly available at https://liability.mml.unc.edu/.
PROTOCOL TABLE SEQUENCE No. (e.g., 1, 2, 3, etc.); PARAMETER (e.g., Cells, Incubation, Reagent, etc.); VALUE; DESCRIPTION. 1; Reagent; 4 uL; […]. 2; Compounds and control; 16 nL; Kalypsis pin tool (Wako USA) equipped with a 1536-well pin head. 3; Incubation; 1 hour. 4; Detection; Fluorescence, ViewLux microplate reader, 525 nm excitation, 598 nm emission. NOTES (numbers refer to Sequence numbers above) 1. Assays determining (E)-2-(4-mercaptostyryl)-1,3,3-trimethyl-3H-indol-1-ium (MSTI) reactivity were performed as previously described in the literature with modifications for the quick identification of compounds reacting with thiol. In brief, 4 uL of MSTI or positive control Acetyl-MSTI (final concentrations of 4 uM and 4 uM, respectively) in assay buffer (2% DMSO in 1X PBS pH 7.4) was dispensed into all wells of a 1536-well assay plate (solid-bottom black plate; Greiner Bio One, Monroe, NC). 2. A Wako Pin-tool (Wako Automation, Richmond, VA) was used to transfer 16 nL of compounds (consisting of 7-plates in qHTS format, final concentration range 18.3 nM to 114 uM) or control MLS001163887 (final concentration range 1.22 nM to 40 uM). 3. Plates were centrifuged (121xg, 15 seconds) and incubated for 1 hour at room temperature protected from light. 4. Samples were read for fluorescence (Ex/Em = 525(20)/598(25) nm) on a ViewLux CCD imager (PerkinElmer). Data were normalized to Acetyl-MSTI (0% activity) and MSTI (100% activity) and the resulting percent inhibition data were fitted to a 4-parameter Hill equation using NCATS in-house software.
Consider `O=S(=O)(Nc1ccc(S(=O)(=O)Nc2nccs2)cc1)c1ccc2ccccc2c1`, for which the Potency entry was “inactive”.

With `CC1(C)S[C@@H]2[C@H](NC(=O)[C@H](N)c3ccccc3)C(=O)N2[C@H]1C(=O)O`, the Potency result is “inactive”.

Take `Cc1ccc(Cn2cc(CCC(=O)NC3CCCCC3)c3ccccc32)cc1`: the Potency entry is “inactive”.

As for `O=c1c2ccccc2nc2sc(NS(=O)(=O)c3ccc4c(c3)CCC4)nn12`, the Potency entry was “inactive”.

For `Cc1ccc2cccc(NC(=O)c3ccc(-c4cccc([N+](=O)[O-])c4)o3)c2n1`, the Potency entry was “inactive”.

Regarding `O=C(Nc1ccc2oc(-c3cccc4c(Br)cccc34)nc2c1)c1cccnc1`, the Potency entry was “inactive”.

Consider `COc1ccc(NC(=O)N2CCc3c(sc4c3CCCC4)C2c2ccccc2OC)cc1` (stereo not given), for which the Potency entry is “inactive”.

As to `Cc1ccc(NC(=O)Cn2c(=O)oc3cc(S(=O)(=O)N4CCCCC4)ccc32)c(Cl)c1`, the Potency entry is “inactive”.

Turning to `COCCn1c(=N)c(C(=O)NC2CCCC2)cc2c(=O)n3cc(C)ccc3nc21`, the Potency result was “inactive”.

`CC(C)C(=O)OC1=CN(Cc2ccccc2)S(=O)(=O)c2ccccc21`: the Potency entry was “inactive”.

Take `COc1ccc(N2C(=O)NC(NS(=O)(=O)c3ccc(Cl)cc3)(C(F)(F)F)C2=O)cc1` (stereo not given): the Potency result is “inactive”.

As for `CCOc1ccc(CCNC(=O)c2ccc3c(c2)nc2n3CCOC2)cc1OCC`, the Potency result is “inactive”.

Take `COc1ccc(CNC(=O)c2nnn(CC(=O)Nc3cc(C)cc(C)c3)c2N)cc1`: the Potency result is “inactive”.

Turning to `O=C(COc1ccccc1Cl)NCC1(N2CCOCC2)CCCCC1`, the Potency entry was “inactive”.

Regarding `COc1cc2c(C(=O)N3CCN(c4ccc(F)cc4)CC3)cn(CC(C)C)c(=O)c2cc1OC`, the Potency entry was “inactive”.

As for `Cc1ccc(NC(=O)NCC2CCN(Cc3cccc(Cl)c3)CC2)cc1Cl`, the Potency entry is “inactive”.

As for `CCCC12CN3CC(C)(CN(C1)C3c1ccc(CC)cc1)C2=O` (stereo not given), the Potency entry is “inactive”.

For `COc1ccc(C2Nc3ccccc3C(=O)N2CC(C)(C)C)cc1COc1ccc(NC(C)=O)cc1` (stereo not given), the Potency entry was “inactive”.

With `COc1ccc(N2C(=O)CSC23C(=O)N(CC(N)=O)c2ccccc23)cc1` (stereo not given), the Potency result was “inactive”.

As for `COC(=O)c1c(OCc2ccccn2)cc(=O)n2c1CCN(C(=O)c1n[nH]c3c1CCCC3)CC2`, the Potency entry is “inactive”.

`Cc1cc(C)cc(NC(=O)C(CC(C)C)NC(=O)C2CCCCC2)c1` (stereo not given): the Potency result was “inactive”.

For the compound `COC(=O)c1ccc(NC(=O)CC2C(=O)N(c3ccccc3)C(=O)N2Cc2cccs2)cc1` (stereo not given), the Potency entry was “inactive”.

As to `CC(C)(C)C(=O)NC1(C(F)(F)F)C(=O)Nc2c1c(=O)[nH]c(=O)n2-c1ccccc1` (stereo not given), the Potency entry is “inactive”.

For the compound `O=C(O)Cc1cc(I)c(Oc2cc(I)c(O)c(I)c2)c(I)c1`, the Potency result is “inactive”.

As to `CCc1ccc2c(O)c3c(cc2c1C(=O)OC)C(=O)c1c(O)ccc(O)c1C3=O`, the Potency is 386 nM (active).

Consider `CSc1ncc(C(=O)NCc2ccccc2)c(-c2ccccc2)n1`, for which the Potency entry was “inactive”.

Regarding `CCOC(=O)c1sc2cccc(F)c2c1S(=O)(=O)NCc1ccccc1Cl`, the Potency entry was “inactive”.

On to `COc1ccccc1C(CC(=O)Nc1ccc(F)cc1)c1ccccc1` (stereo not given), for which the Potency entry is “inactive”.

Consider `COc1ccc(CCn2c3c(c(=O)[nH]c2=S)CN(C(C)C)CN3)cc1OC`, for which the Potency result is “inactive”.

As to `O=C(CSc1nnc(-c2cccc(F)c2)c(-c2cccc(F)c2)n1)NC1CCCCC1`, the Potency result is “inactive”.

On to `Cc1c(O)cc(O)c2c(=O)c(-c3ccc(O)cc3)coc12`, for which the Potency result was “inactive”.

With `O=C(CSc1nccn1C1CCCC1)Nc1ccc(C(F)(F)F)cc1`, the Potency result is “inactive”.

Consider `Cc1nn(C(=O)COc2ccccc2Br)c(C)c1Sc1ccccc1`, for which the Potency entry is “inactive”.

On to `COc1ccc(C2=NN(CCC(=O)NCCc3ccccc3)C(=O)CC2)cc1`, for which the Potency result is “inactive”.

`Cc1ccc(CN(Cc2ccco2)C(=O)COc2ccc(Cl)cc2Cl)cc1`: the Potency entry was “inactive”.

Regarding `Cc1ccc(C)c(N2CCN(Cc3csc(C)c3)CC2)c1`, the Potency result was “inactive”.

Take `CC/C=C/C/C=C/C/C=C/CCCCCCCC(=O)OCC`: the Potency entry was “inactive”.

For the compound `Cc1ccccc1C(=O)Nc1cc(C)c(O)c(-c2nc3ccccc3o2)c1`, the Potency entry is “inactive”.

`CCOc1ccc(CNC(=O)c2ccc3nc(CC)c(CC)nc3c2)cc1OC`: the Potency entry is “inactive”.

Turning to `CCCN(C(=O)Cc1c(C(=O)O)[nH]c2ccc(Cl)cc12)c1ccc(OCC)cc1`, the Potency entry was “inactive”.

Source of the values: PubChem BioAssay AID1845226 (National Center for Advancing Translational Sciences (NCATS), 2023).
